Data: the supplement of paper PMC12669032
A number with no mark means an inactive call.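 Rule for the calls: active = AUC reduced over 20% with Padj below 0.05 in at least 2 of 3 replicates; inactive = otherwise.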

How the values were obtained:
Assay in all cases: growth AUC relative to DMSO control (median of replicates) (fraction); higher = more growth (less inhibition), active = hit call of the paper
Details in all cases: 20 µM; 24 h
Coprococcus comes = system: Coprococcus comes
Summary of the method: (§1)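 Area under the growth curve was normalised to the plate median of solvent-only wells, except on the industrial chemical plate, where row and column medians were used. Curves came from gut bacterial monocultures grown anaerobically at 37 °C in mGAM with 20 µM compound (1% DMSO), starting at OD600 0.05 and read at OD600 every hour for 24 h. The minimum OD of each curve was set to 0, and values are medians of three biological replicates grown on separate days.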

Escherichia coli ED1a = system: Escherichia coli ED1a
Summary of the method: as §1

Escherichia coli IAI1 = system: Escherichia coli IAI1
Summary of the method: as §1

Eubacterium rectale = system: Eubacterium rectale
Summary of the method: as §1

[1] = system: Fusobacterium nucleatum subsp. animalis
Summary of the method: as §1

Lactobacillus gasseri = system: Lactobacillus gasseri
Summary of the method: as §1

Lactobacillus paracasei = system: Lactobacillus paracasei
Summary of the method: as §1

Odoribacter splanchnicus = system: Odoribacter splanchnicus
Summary of the method: as §1

[2] = system: Parabacteroides distasonis
Summary of the method: as §1

Parabacteroides merdae = system: Parabacteroides merdae
Summary of the method: as §1

Roseburia intestinalis = system: Roseburia intestinalis
Summary of the method: as §1

Streptococcus salivarius = system: Streptococcus salivarius
Summary of the method: as §1

Compound	growth AUC (Coprococcus comes)	growth AUC (Escherichia coli ED1a)	growth AUC (Escherichia coli IAI1)	growth AUC (Eubacterium rectale)	growth AUC [1]	growth AUC (Lactobacillus gasseri)	growth AUC (Lactobacillus paracasei)	growth AUC (Odoribacter splanchnicus)	growth AUC [2]	growth AUC (Parabacteroides merdae)	growth AUC (Roseburia intestinalis)	growth AUC (Streptococcus salivarius)
CNC(=O)/C(=N/OC)c1ccccc1Oc1ccccc1	0.989	1	0.997	0.977	0.968	1.04	1.05	0.992	0.995	0.997	1.04	0.989
COC(=O)c1cc(Oc2ccc(Cl)cc2Cl)ccc1[N+](=O)[O-]	0.993	0.985	0.982	1.11	0.975	0.933	0.928	0.934	0.449 (active)	0.958	0.891	1.02
CNC(=O)c1cc(C#N)cc(C)c1NC(=O)c1cc(Br)nn1-c1ncccc1Cl	0.996	1.01	1.02	0.972	0.88	1.12	1.02	0.99	1.02	0.983	0.961	1.04
CN(C)C(=O)Nc1cccc(C(F)(F)F)c1	0.965	1.01	0.986	1.01	1.05	1.05	0.985	1.07	0.961	1	0.979	0.991
CN(C)C(=S)[S-].CN(C)C(=S)[S-].[Zn+2]	0.834	0.953	0.906	0.563 (active)	0.993	0.976	0.966	0.384 (active)	0.954	0.699 (active)	0.792	0.925
CCCN(CCC)c1c([N+](=O)[O-])cc(C(C)C)cc1[N+](=O)[O-]	1.06	1.02	0.996	1.02	1	0.941	1.09	0.989	0.932	0.984	1.01	0.99
O=[N+]([O-])c1ccc(Oc2ccc(Cl)cc2Cl)cc1	0.988	0.99	0.983	1.07	1	0.789	0.976	0.946	0.655 (active)	0.967	0.967	0.981
Clc1cccc(C(Cl)(Cl)Cl)n1	1.02	0.974	0.976	1.05	1.01	0.889	1.01	0.964	1	0.967	1	0.959
COc1cnc(OC)n2nc(NS(=O)(=O)c3c(OCC(F)F)cccc3C(F)(F)F)nc12	1.01	1.01	1.02	0.954	0.96	1.08	0.965	1.01	1.01	1.01	1.01	0.959
COP(=S)(OC)Oc1ccc([N+](=O)[O-])c(Cl)c1	0.95	0.97	0.984	1.18	0.975	0.893	0.974	0.876	0.921	0.932	0.926	1.05
O=[N+]([O-])C(Br)(CO)CO	0.925	1	0.987	0.949	1	0.958	0.999	1	1.03	0.998	0.964	0.967
Oc1ccc(Cl)c(Cl)c1Cl	1.02	1.01	0.971	1.06	1.09	1.12	1.01	0.978	0.971	1.06	1.05	0.96
Cc1cc(OC(=O)N(C)C)nn1C(=O)N(C)C	1.03	0.996	0.971	1.01	1.03	0.992	0.963	0.935	1.11	0.966	1.06	0.971
Cc1cc(C(C#N)c2ccc(Cl)cc2)c(Cl)cc1NC(=O)c1cc(I)cc(I)c1O (stereo not given)	0.275 (active)	0.958	0.953	0.072 (active)	0.702 (active)	0.0202 (active)	0.0904 (active)	0.017 (active)	0.0201 (active)	0.00673 (active)	0.15 (active)	0.0175 (active)
CCOC(=O)/C=C(C)/C=C/C[C@@H](C)CCCC(C)C	0.979	1	0.997	1.03	1.15	1.13	1.01	0.954	1.02	0.989	1.09	0.972
O=C(O)c1ccc(=O)[nH]c1	0.999	0.99	1.03	0.976	0.982	0.972	0.987	0.985	1.02	0.983	1.01	0.981
CC(CCl)OP(=O)(OC(C)CCl)OC(C)CCl (mixture of isomers)	0.999	0.973	0.984	1.08	1.08	0.851	1.01	1.01	0.94	0.976	0.967	1.01
Cc1cc(C)nc(Nc2ccccc2)n1	0.986	1.01	0.974	0.983	1.01	1.09	0.988	0.965	1	0.971	0.999	0.995
COP(=O)(OC)Oc1ccc(S(C)(=O)=O)c(C)c1	0.989	1	0.983	0.795	0.998	1.07	0.971	1.02	1.02	0.995	1.02	1.01
Nc1cc(Cl)cc(Cl)c1	1.01	1.03	1.06	1.04	1.13	0.944	1	0.893	1	1.04	1.07	1.01
COc1cc(C)c(C(=O)c2c(OC)ccc(Br)c2C)c(OC)c1OC	1.04	1.01	0.971	1.02	1.01	0.709	1.03	1.05	0.528 (active)	1.01	0.989	1.01
Nc1ccncc1	0.95	0.99	0.983	0.949	0.969	0.897	1	0.974	1.02	1.02	0.981	0.981
CCSCCSP(=S)(OC)OC	1.1	1.01	1	0.899	1.05	1.06	1.01	1.07	1.05	0.988	1.03	1.02
CON(C)C(=O)Nc1ccc(Cl)cc1	1.02	1.01	1	0.999	0.96	1.04	0.97	0.998	1.02	1.02	1.02	1.04
OC(c1ccc(F)cc1)(c1cncnc1)c1ccccc1Cl (stereo not given)	0.962	0.996	1.01	0.965	1.06	0.969	1.02	0.931	1	0.782 (active)	0.975	0.996
